Laboratory results taken from PubChem BioAssay (EPA / NIEHS).
Records with an inconclusive call do not appear. Some structures have more than one record in an assay (separate samples or runs), and their calls can disagree. Calls of active or inactive are those of the source. Rule for the calls, unless noted: active = hit-call score of the fitted dose curve at least 0.9, where 1 is the maximum; inactive = score below 0.9.

Experiments:
[1] = target: Retinoic acid receptor RXR-alpha (Homo sapiens) (UniProt P19793); test: ATG_RXRa_TRANS: Attagene TRANS-FACTORIAL HepG2 Assay for human Retinoid X Receptor alpha (RXRa) (AID 2283012; active = hit-call score of the fitted dose curve at least 0.9, where 1 is the maximum)
Sequence of Retinoic acid receptor RXR-alpha (Homo sapiens) (P19793 whole entry, looked up, the tested form may be a part): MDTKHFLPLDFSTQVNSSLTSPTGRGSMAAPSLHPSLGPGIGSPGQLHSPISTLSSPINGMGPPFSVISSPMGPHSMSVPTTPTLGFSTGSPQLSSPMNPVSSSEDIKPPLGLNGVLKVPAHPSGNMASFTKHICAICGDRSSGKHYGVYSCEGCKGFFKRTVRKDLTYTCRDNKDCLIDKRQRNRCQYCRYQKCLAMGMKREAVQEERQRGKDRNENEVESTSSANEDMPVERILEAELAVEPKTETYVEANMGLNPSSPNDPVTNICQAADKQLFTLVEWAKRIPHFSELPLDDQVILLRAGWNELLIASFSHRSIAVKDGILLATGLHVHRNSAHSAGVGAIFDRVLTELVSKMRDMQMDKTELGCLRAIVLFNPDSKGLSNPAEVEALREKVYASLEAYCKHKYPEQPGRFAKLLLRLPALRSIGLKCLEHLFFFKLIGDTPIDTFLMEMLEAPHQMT
Procedure, shortened: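 Transient transfection of human HepG2 with multiple GAL4-UAS reporter constructs; 24 h compound exposure; total RNA isolated, reverse-transcribed, PCR-amplified, 6-FAM labelled, HpaI-cut, resolved by capillary electrophoresis. Positive-direction fit versus DMSO.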

[2] = target: human Retinoid X Receptor beta (RXRb), RXRB (gene 6257) (UniProt P28702); test: ATG_RXRb_TRANS: Attagene TRANS-FACTORIAL HepG2 Assay for human Retinoid X Receptor beta (RXRb) (AID 2283013; active = hit-call score of the fitted dose curve at least 0.9, where 1 is the maximum)
Sequence of human Retinoid X Receptor beta (RXRb), RXRB (gene 6257) (P28702 whole entry, looked up, the tested form may be a part): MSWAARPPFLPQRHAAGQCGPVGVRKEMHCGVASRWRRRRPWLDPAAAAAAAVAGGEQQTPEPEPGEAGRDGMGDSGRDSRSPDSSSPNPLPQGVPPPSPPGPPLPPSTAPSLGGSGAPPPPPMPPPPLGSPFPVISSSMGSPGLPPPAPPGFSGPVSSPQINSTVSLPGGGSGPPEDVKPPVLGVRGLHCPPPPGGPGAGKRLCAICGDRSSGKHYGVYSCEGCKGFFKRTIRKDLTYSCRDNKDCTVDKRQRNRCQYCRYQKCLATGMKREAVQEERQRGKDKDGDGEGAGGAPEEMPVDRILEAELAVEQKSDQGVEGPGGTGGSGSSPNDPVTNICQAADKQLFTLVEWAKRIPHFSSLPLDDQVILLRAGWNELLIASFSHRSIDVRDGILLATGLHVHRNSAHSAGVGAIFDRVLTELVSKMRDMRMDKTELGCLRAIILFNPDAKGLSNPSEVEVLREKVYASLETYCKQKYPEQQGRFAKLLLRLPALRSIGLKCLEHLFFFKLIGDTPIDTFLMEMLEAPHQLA
Procedure, shortened: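 Transfect HepG2 with GAL4-UAS multi-reporter constructs (chimeric NR-Gal4, TRANS format); dose compound 24 h; isolate RNA, RT-PCR, FAM primer extension, HpaI digest; quantify by capillary electrophoresis; positive direction vs DMSO.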

[3] = target: human Thyroid Receptor alpha (THRa1), THRA (gene 7067) (UniProt P10827); test: ATG_THRa1_TRANS: Attagene TRANS-FACTORIAL HepG2 Assay for human Thyroid Receptor alpha (THRa1) (AID 2283014; active = hit-call score of the fitted dose curve at least 0.9, where 1 is the maximum)
Sequence of human Thyroid Receptor alpha (THRa1), THRA (gene 7067) (P10827 whole entry, looked up, the tested form may be a part): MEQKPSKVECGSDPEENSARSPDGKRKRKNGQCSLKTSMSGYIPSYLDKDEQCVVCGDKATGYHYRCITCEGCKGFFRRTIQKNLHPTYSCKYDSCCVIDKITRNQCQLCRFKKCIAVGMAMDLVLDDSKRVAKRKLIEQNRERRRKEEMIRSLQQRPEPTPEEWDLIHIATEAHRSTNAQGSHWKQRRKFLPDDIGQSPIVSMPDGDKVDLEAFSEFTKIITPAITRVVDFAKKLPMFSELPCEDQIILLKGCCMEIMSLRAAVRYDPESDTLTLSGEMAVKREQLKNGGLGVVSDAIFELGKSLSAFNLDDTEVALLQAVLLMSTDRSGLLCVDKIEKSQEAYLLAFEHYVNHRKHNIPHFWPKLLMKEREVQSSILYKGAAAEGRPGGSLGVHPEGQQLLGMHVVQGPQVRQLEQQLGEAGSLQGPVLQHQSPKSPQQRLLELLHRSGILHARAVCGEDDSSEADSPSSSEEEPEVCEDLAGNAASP
Procedure, shortened: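 HepG2 cells transiently transfected with multiplexed GAL4-UAS reporter units for exogenous chimeric THRa1-Gal4; reporter mRNA measured 24 h after dosing by RT-PCR, 6-FAM labelling, HpaI digestion and capillary electrophoresis. Gain-of-signal fitted versus DMSO baseline.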

[4] = read-out: E-selectin (Homo sapiens) (UniProt P16581); test: BSK_3C_Eselectin: BioMAP Diversity Plus: 3C Assay for Eselectin Biomarker Activity (AID 2283015); settings: primary human endothelial cells (HUVEC); actives raise or lower the signal
Procedure, shortened: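 Primary human umbilical vein endothelial cells (3C system) were dosed with chemical and cell-surface E-selectin measured by ELISA 24 h later. Bidirectional curve fitting used DMSO as negative control and baseline.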

[5] = read-out: Interleukin-1 alpha (IL1a), IL1A (gene 3552); test: BSK_BE3C_IL1a: BioMAP Diversity Plus: BE3C Assay for Interleukin-1 alpha (IL1a) Biomarker Activity (AID 2283016); settings: primary human bronchial epithelial cells; actives raise or lower the signal
Procedure, shortened: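 BE3C primary human bronchial epithelium; cpd 24 h; IL-1a by ELISA; bidirectional fit vs DMSO; parallel SRB (0.1% SRB, 10% TCA fix, 560 nm) for cytotoxicity.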

[6] = read-out: Monocyte Chemoattractant Protein-1 (MCP1), CCL2 (gene 6347); test: BSK_3C_MCP1: BioMAP Diversity Plus: 3C Assay for Monocyte Chemoattractant Protein-1 (MCP1) Biomarker Activity (AID 2283017); settings: primary human endothelial cells (HUVEC); actives raise or lower the signal
Procedure, shortened: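 Primary human umbilical vein endothelial cells (3C system) were exposed to test chemical for 24 h, after which MCP-1 was quantified by ELISA. Activity was fitted bidirectionally against DMSO as negative control and baseline.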

[7] = read-out: Monocyte Chemoattractant Protein-1 (MCP1), CCL2 (gene 6347); test: BSK_4H_MCP1: BioMAP Diversity Plus: 4H Assay for Monocyte Chemoattractant Protein-1 (MCP1) Biomarker Activity (AID 2283018); settings: primary human endothelial cells (HUVEC); actives raise or lower the signal
Procedure, shortened: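 ELISA read-out of MCP-1 from human vascular endothelial primary cells taken at 24 hours after compound exposure. Activity was fitted in both directions relative to DMSO, which served as negative control.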

[8] = read-out: Human Leukocyte Antigen - DR isotype (HLADR), HLA-DRA (gene 3122); test: BSK_3C_HLADR: BioMAP Diversity Plus: 3C Assay for Human Leukocyte Antigen - DR isotype (HLADR) Biomarker Activity (AID 2283019); settings: primary human endothelial cells (HUVEC); actives raise or lower the signal
Procedure, shortened: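 Primary human umbilical vein endothelial cells (3C system) were dosed with compound and cell-surface HLA-DR was quantified by ELISA at 24 h. Activity was fitted bidirectionally against DMSO as negative control and baseline.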

[9] = read-out: Interleukin-8 (IL8), CXCL8 (gene 3576); test: BSK_3C_IL8: BioMAP Diversity Plus: 3C Assay for Interleukin-8 (IL8) Biomarker Activity (AID 2283020); settings: primary human endothelial cells (HUVEC); actives raise or lower the signal
Procedure, shortened: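 ELISA read-out of IL-8 from human umbilical vein endothelium, measured 24 h after chemical dosing. Activity is expressed relative to DMSO negative control, with both increases and decreases fitted.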

[10] = BSK_3C_SRB: Viability Assessment in the BioMAP Diversity Plus: 3C Assay (AID 2283023); settings: primary human endothelial cells (HUVEC);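 note: fitted both ways against DMSO so a hit may be signal rise or drop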
Procedure, shortened: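 Primary human umbilical vein endothelial cells in the 3C system were read 24 h after compound dosing. Total protein was stained with 0.1% sulforhodamine B after 10% TCA fixation and read at 560 nm, with bidirectional fitting against DMSO as baseline.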

[11] = read-out: Matrix Metallopeptidase 1 (MMP1), MMP1 (gene 4312); test: BSK_BE3C_MMP1: BioMAP Diversity Plus: BE3C Assay for Matrix Metallopeptidase 1 (MMP1) Biomarker Activity (AID 2283024); settings: primary human bronchial epithelial cells; actives raise or lower the signal
Procedure, shortened: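 Human bronchial epithelial cells (BE3C system) exposed to compound for 24 h; MMP1 then quantified by ELISA. Activity was fitted in both directions relative to DMSO.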

[12] = BSK_3C_Vis: BioMAP Diversity Plus: 3C Assay for Morphology Visualization (AID 2283025); settings: primary human endothelial cells (HUVEC);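 note: fitted both ways so gain or loss versus DMSO counts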
Procedure, shortened: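 Chemicals were added to primary human umbilical vein endothelium, cells were incubated 24 h, and morphology was then visualized by light microscopy. Gain or loss of signal was fitted bidirectionally relative to DMSO.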

[13] = read-out: Pselectin, SELP (gene 6403); test: BSK_4H_Pselectin: BioMAP Diversity Plus: 4H Assay for Pselectin Biomarker Activity (AID 2283026); settings: primary human endothelial cells (HUVEC); actives raise or lower the signal
Procedure, shortened: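 ELISA read-out of P-selectin on human umbilical vein endothelium after 24 h of dosing. Values derive from bidirectional fitting relative to DMSO. Parallel SRB protein staining flagged overt cytotoxicity.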

[14] = BSK_4H_SRB: Viability Assessment in the BioMAP Diversity Plus: 4H Assay (AID 2283027); settings: primary human endothelial cells (HUVEC);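 note: cells exposed to compound for 24 h before staining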;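 for AC50: curves fitted both ways versus DMSO so AC50 may be loss or gain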
Procedure, shortened: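 Human umbilical vein endothelial cells, 24 h after chemical dosing; total protein measured by 0.1% sulforhodamine B staining after 10% TCA fixation, read at 560 nm. Bidirectional fitting against DMSO.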

[15] = BSK_BE3C_SRB: Viability Assessment in the BioMAP Diversity Plus: BE3C Assay (AID 2283028); settings: primary human bronchial epithelial cells
Procedure, shortened: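 Human primary bronchial epithelial cells were exposed to test chemicals for 24 h. Total protein in parallel cultures was then measured by staining with 0.1% sulforhodamine B after 10% TCA fixation, with absorbance read at 560 nm. Activity was fitted bidirectionally against DMSO.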

[16] = read-out: Thrombomodulin, THBD (gene 7056); test: BSK_3C_Thrombomodulin: BioMAP Diversity Plus: 3C Assay for Thrombomodulin Biomarker Activity (AID 2283029); settings: primary human endothelial cells (HUVEC); actives raise or lower the signal
Procedure, shortened: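 Read-out is ELISA of thrombomodulin on human umbilical vein endothelium 24 h after chemical dosing. Gain or loss of signal is scored relative to DMSO. Overt cytotoxicity is checked in parallel cultures by sulforhodamine B staining.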

[17] = read-out: Vascular endothelial growth factor receptor 2 (Homo sapiens) (UniProt P35968); test: BSK_4H_VEGFRII: BioMAP Diversity Plus: 4H Assay for Vascular endothelial growth factor receptor 2 (VEGFR2) Biomarker Activity (AID 2283031); settings: primary human endothelial cells (HUVEC); actives raise or lower the signal
Procedure, shortened: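 Primary human umbilical vein endothelial cells in the BioMAP 4H system were dosed with test chemical, and 24 h later VEGFRII was measured by ELISA. Activity was fitted bidirectionally against DMSO as negative control and baseline.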

[18] = read-out: Monokine induced gamma interferon (MIG), CXCL9 (gene 4283); test: BSK_3C_MIG: BioMAP Diversity Plus: 3C Assay for Monokine induced gamma interferon (MIG) Biomarker Activity (AID 2283021); settings: primary human endothelial cells (HUVEC); actives raise or lower the signal
Procedure, shortened: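 Read-out is ELISA detection of MIG on human umbilical vein endothelial cells, taken 24 h after dosing. Gain or loss of signal was scored relative to DMSO controls using bidirectional curve fitting.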

[19] = target: human Vitamin D Receptor (VDR), VDR (gene 7421) (UniProt P11473); test: ATG_VDR_TRANS: Attagene TRANS-FACTORIAL HepG2 Assay for human Vitamin D Receptor (VDR) (AID 2283022; active = hit-call score of the fitted dose curve at least 0.9, where 1 is the maximum)
Sequence of human Vitamin D Receptor (VDR), VDR (gene 7421) (P11473 whole entry, looked up, the tested form may be a part): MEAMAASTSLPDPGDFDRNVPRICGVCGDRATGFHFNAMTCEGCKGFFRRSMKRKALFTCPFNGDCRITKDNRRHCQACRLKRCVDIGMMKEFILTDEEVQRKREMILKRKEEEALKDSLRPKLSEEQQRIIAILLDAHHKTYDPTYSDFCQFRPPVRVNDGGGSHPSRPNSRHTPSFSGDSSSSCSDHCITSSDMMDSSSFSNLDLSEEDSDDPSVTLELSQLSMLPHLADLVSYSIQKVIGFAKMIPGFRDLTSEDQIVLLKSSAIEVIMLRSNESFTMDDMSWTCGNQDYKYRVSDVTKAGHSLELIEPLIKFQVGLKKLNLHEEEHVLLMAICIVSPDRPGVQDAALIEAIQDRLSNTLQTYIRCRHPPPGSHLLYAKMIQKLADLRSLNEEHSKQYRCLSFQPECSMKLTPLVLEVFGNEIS
Procedure, shortened: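 HepG2 cells were transiently transfected with multiple GAL4-UAS reporter units, so signal reflects exogenous chimeric receptor-Gal4 activity. After 24 h compound exposure, reporter mRNA was measured by RT-PCR, fluorescent labelling and capillary electrophoresis, fitted for gain of signal versus DMSO.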

[20] = read-out: Urokinase-type plasminogen activator receptor (uPAR), PLAUR (gene 5329); test: BSK_4H_uPAR: BioMAP Diversity Plus: 4H Assay for Urokinase-type plasminogen activator receptor (uPAR) Biomarker Activity (AID 2283030); settings: primary human endothelial cells (HUVEC); actives raise or lower the signal
Procedure, shortened: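 Primary human umbilical vein endothelial cells were exposed to chemical for 24 h before cell-surface uPAR was quantified by ELISA. Activity was fitted bidirectionally against the DMSO negative control baseline.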

Measured: AC50

Sequence of E-selectin (Homo sapiens) (P16581 whole entry, looked up): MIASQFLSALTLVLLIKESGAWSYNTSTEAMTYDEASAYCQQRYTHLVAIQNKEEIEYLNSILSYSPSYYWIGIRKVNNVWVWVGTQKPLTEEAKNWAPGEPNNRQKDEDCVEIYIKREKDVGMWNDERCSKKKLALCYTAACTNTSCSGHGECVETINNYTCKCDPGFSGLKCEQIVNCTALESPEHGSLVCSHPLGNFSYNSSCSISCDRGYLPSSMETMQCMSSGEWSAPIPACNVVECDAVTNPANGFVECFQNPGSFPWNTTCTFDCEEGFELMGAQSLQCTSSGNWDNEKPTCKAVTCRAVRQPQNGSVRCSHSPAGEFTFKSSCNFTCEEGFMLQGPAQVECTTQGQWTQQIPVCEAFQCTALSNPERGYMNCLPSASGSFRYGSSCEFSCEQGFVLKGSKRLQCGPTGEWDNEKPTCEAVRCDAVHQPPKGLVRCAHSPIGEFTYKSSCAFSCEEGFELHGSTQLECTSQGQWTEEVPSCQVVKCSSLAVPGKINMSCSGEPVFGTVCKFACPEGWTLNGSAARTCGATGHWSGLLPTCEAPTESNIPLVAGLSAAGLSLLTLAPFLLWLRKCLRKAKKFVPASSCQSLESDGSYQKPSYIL

O=C1O[C@H]([C@H](O)CO)C(O)=C1O
not listed: [18] | [19] | [20]
inactive: all other assays above

Cc1cc(SC2=C(O)C[C@@](CCc3ccc(N)cc3)(C(C)C)OC2=O)c(C(C)(C)C)cc1CO
not listed: [3] | [20]
inactive: all other assays above

CCCCCCCCCC[N+](C)(C)[O-]
not listed: [3] | [20]
inactive: all other assays above

CC(=O)O
not listed: [18] | [19] | [20]
inactive: all other assays above

NCCOCCOCCN
not listed: [3]
inactive: all other assays above

CCCC[C@H]1CN(CC2CCOCC2)C(=O)OC12CCN(C1(C)CCN(C(=O)c3c(C)ncnc3C)CC1)CC2
not listed: [3] | [19]
inactive: all other assays above

CC(=O)O[C@]1(C(C)=O)CC[C@H]2[C@@H]3C=C(Cl)C4=CC(=O)[C@@H]5C[C@@H]5[C@]4(C)[C@H]3CC[C@@]21C
inactive: [1] | [2] | [3] | [4] | [6] | [7] | [9] | [18] | [19] | [12] | [13] | [14] | [15] | [16] | [17]
active: [5] 32.8 µM | [8] 33.4 µM | [19] 148 µM | [10] 29.8 µM | [11] 4.91 µM

O=NO
not listed: [3] | [20]
inactive: all other assays above

Oc1ccccc1O
active: [4] 1.73 µM | [6] 4.66 µM | [8] 5.45 µM | [10] 4.44 µM | [13] 9.58 µM | [14] 5.94 µM
not listed: [3]
inactive: all other assays above

COC(=O)[C@H]1[C@H]2C[C@@H]3c4[nH]c5cc(OC)ccc5c4CCN3C[C@H]2C[C@@H](OC(=O)c2cc(OC)c(OC)c(OC)c2)[C@@H]1OC
active: [4] 16.9 µM | [6] 16.9 µM | [7] 5.85 µM | [8] 25.8 µM | [9] 16.9 µM | [10] 24.9 µM | [13] 25.6 µM | [14] 22.5 µM
inactive: [1] | [2] | [3] | [18] | [11] | [15] | [16] | [17]

CC(=O)[C@@]1(O)CC[C@H]2[C@@H]3CCC4=CC(=O)CC[C@]4(C)[C@H]3CC[C@@]21C
active: [11] 8.47 µM | [20] 26.6 µM
not listed: [3] | [15]
inactive: all other assays above

CCCCOC(=O)CCCCC(=O)OCCCC
not listed: [20]
inactive: all other assays above

C=CCc1ccc(OC)c(OC)c1
active: [2] 65.4 µM
not listed: [3]
inactive: all other assays above

Nc1nc(=S)c2[nH]cnc2[nH]1
not listed: [19]
inactive: all other assays above
